What follows are binders tested against AgAbp1 (assay: SPOT peptide array binding signal intensity (averaged, normalized) (arbitrary units (background-subtracted, floor 0; scale differs between SH3 domains)); higher = stronger binding of the SH3 domain to the peptide).
Summary of the method: (§1)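 The binding signal is the normalized, background-subtracted spot intensity averaged over replicates; its arbitrary units differ between domains. It was obtained by incubating 10 μg/ml GST-fused SH3 domains from four yeast species overnight at 4°C in TBS-based blocking buffer on cellulose membranes with synthetic 15-mer peptides, cysteines replaced by serines, then detecting with anti-GST antibody, HRP anti-mouse secondary and luminol.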

Binder	SPOT peptide array binding signal intensity
KRRAPPPVPKKPSSR	5310

The binders below were run against AgBbc1 in the same assay as above.
Summary of the method: as §1

Binder	SPOT peptide array binding signal intensity
KRRAPPPVPKKPSSR	1320

Each binder was assayed against AgBem1-D1 in the same assay as above.
Summary of the method: as §1

Binder	SPOT peptide array binding signal intensity
KRRAPPPVPKKPSSR	274

Each binder was assayed against AgBzz1-D1 in the same assay as above.
Summary of the method: as §1

Binder	SPOT peptide array binding signal intensity
KRRAPPPVPKKPSSR	2790

The binders below were run against AgBzz1-D2 in the same assay as above.
Summary of the method: as §1

Binder	SPOT peptide array binding signal intensity
KRRAPPPVPKKPSSR	1090

Each binder was assayed against AgCyk3 in the same assay as above.
Summary of the method: as §1

Binder	SPOT peptide array binding signal intensity
KRRAPPPVPKKPSSR	4

Each binder was assayed against AgFus1 in the same assay as above.
Summary of the method: as §1

Binder	SPOT peptide array binding signal intensity
KRRAPPPVPKKPSSR	42.5

The binders below were run against AgHof1 in the same assay as above.
Summary of the method: as §1

Binder	SPOT peptide array binding signal intensity
KRRAPPPVPKKPSSR	358

What follows are binders tested against AgHse1 in the same assay as above.
Summary of the method: as §1

Binder	SPOT peptide array binding signal intensity
KRRAPPPVPKKPSSR	332

What follows are binders tested against AgLsb1 in the same assay as above.
Summary of the method: as §1

Binder	SPOT peptide array binding signal intensity
KRRAPPPVPKKPSSR	650

These binders were tested against AgLsb4 in the same assay as above.
Summary of the method: as §1

Binder	SPOT peptide array binding signal intensity
KRRAPPPVPKKPSSR	374

Each binder was assayed against AgMyo5 in the same assay as above.
Summary of the method: as §1

Binder	SPOT peptide array binding signal intensity
KRRAPPPVPKKPSSR	37

These binders were tested against AgNbp2 in the same assay as above.
Summary of the method: as §1

Binder	SPOT peptide array binding signal intensity
KRRAPPPVPKKPSSR	6190

What follows are binders tested against AgRvs167 in the same assay as above.
Summary of the method: as §1

Binder	SPOT peptide array binding signal intensity
KRRAPPPVPKKPSSR	106

The binders below were run against AgSho1 in the same assay as above.
Summary of the method: as §1

Binder	SPOT peptide array binding signal intensity
KRRAPPPVPKKPSSR	886

These binders were tested against AgSla1-D1-D2 in the same assay as above.
Summary of the method: as §1

Binder	SPOT peptide array binding signal intensity
KRRAPPPVPKKPSSR	107

What follows are binders tested against AgSla1-D3 in the same assay as above.
Summary of the method: as §1

Binder	SPOT peptide array binding signal intensity
KRRAPPPVPKKPSSR	1230

Each binder was assayed against CaAbp1-D1 in the same assay as above.
Summary of the method: as §1

Binder	SPOT peptide array binding signal intensity
KRRAPPPVPKKPSSR	5770

These binders were tested against CaAbp1-D2 in the same assay as above.
Summary of the method: as §1

Binder	SPOT peptide array binding signal intensity
KRRAPPPVPKKPSSR	7000

Each binder was assayed against CaBbc1 in the same assay as above.
Summary of the method: as §1

Binder	SPOT peptide array binding signal intensity
KRRAPPPVPKKPSSR	2030

The binders below were run against CaBem1-D1 in the same assay as above.
Summary of the method: as §1

Binder	SPOT peptide array binding signal intensity
KRRAPPPVPKKPSSR	95

Each binder was assayed against CaBzz1-D1 in the same assay as above.
Summary of the method: as §1

Binder	SPOT peptide array binding signal intensity
KRRAPPPVPKKPSSR	7240

These binders were tested against CaBzz1-D2 in the same assay as above.
Summary of the method: as §1

Binder	SPOT peptide array binding signal intensity
KRRAPPPVPKKPSSR	4490

Each binder was assayed against CaCyk3 in the same assay as above.
Summary of the method: as §1

Binder	SPOT peptide array binding signal intensity
KRRAPPPVPKKPSSR	458

These binders were tested against CaFus1 in the same assay as above.
Summary of the method: as §1

Binder	SPOT peptide array binding signal intensity
KRRAPPPVPKKPSSR	308

The binders below were run against CaHof1 in the same assay as above.
Summary of the method: as §1

Binder	SPOT peptide array binding signal intensity
KRRAPPPVPKKPSSR	0.75

These binders were tested against CaHse1 in the same assay as above.
Summary of the method: as §1

Binder	SPOT peptide array binding signal intensity
KRRAPPPVPKKPSSR	1600

What follows are binders tested against CaLsb1 in the same assay as above.
Summary of the method: as §1

Binder	SPOT peptide array binding signal intensity
KRRAPPPVPKKPSSR	≤ 0

The binders below were run against CaLsb4 in the same assay as above.
Summary of the method: as §1

Binder	SPOT peptide array binding signal intensity
KRRAPPPVPKKPSSR	2400

The binders below were run against CaMyo5 in the same assay as above.
Summary of the method: as §1

Binder	SPOT peptide array binding signal intensity
KRRAPPPVPKKPSSR	4.75

What follows are binders tested against CaNbp2 in the same assay as above.
Summary of the method: as §1

Binder	SPOT peptide array binding signal intensity
KRRAPPPVPKKPSSR	2600

Each binder was assayed against CaRvs167 in the same assay as above.
Summary of the method: as §1

Binder	SPOT peptide array binding signal intensity
KRRAPPPVPKKPSSR	130

Each binder was assayed against CaRvs167-3 in the same assay as above.
Summary of the method: as §1

Binder	SPOT peptide array binding signal intensity
KRRAPPPVPKKPSSR	21.8

Each binder was assayed against CaSho1 in the same assay as above.
Summary of the method: as §1

Binder	SPOT peptide array binding signal intensity
KRRAPPPVPKKPSSR	269

Each binder was assayed against CaSla1-D1-D2 in the same assay as above.
Summary of the method: as §1

Binder	SPOT peptide array binding signal intensity
KRRAPPPVPKKPSSR	3450

The binders below were run against CaSla1-D3 in the same assay as above.
Summary of the method: as §1

Binder	SPOT peptide array binding signal intensity
KRRAPPPVPKKPSSR	1040

Each binder was assayed against ScAbp1 in the same assay as above.
Summary of the method: as §1

Binder	SPOT peptide array binding signal intensity
KRRAPPPVPKKPSSR	3030

These binders were tested against ScBbc1 in the same assay as above.
Summary of the method: as §1

Binder	SPOT peptide array binding signal intensity
KRRAPPPVPKKPSSR	669

Each binder was assayed against ScBem1-D1 in the same assay as above.
Summary of the method: as §1

Binder	SPOT peptide array binding signal intensity
KRRAPPPVPKKPSSR	29

What follows are binders tested against ScBzz1-D1 in the same assay as above.
Summary of the method: as §1

Binder	SPOT peptide array binding signal intensity
KRRAPPPVPKKPSSR	2330

The binders below were run against ScBzz1-D2 in the same assay as above.
Summary of the method: as §1

Binder	SPOT peptide array binding signal intensity
KRRAPPPVPKKPSSR	82.5

These binders were tested against ScCyk3 in the same assay as above.
Summary of the method: as §1

Binder	SPOT peptide array binding signal intensity
KRRAPPPVPKKPSSR	13

The binders below were run against ScFus1 in the same assay as above.
Summary of the method: as §1

Binder	SPOT peptide array binding signal intensity
KRRAPPPVPKKPSSR	45.5

The binders below were run against ScHof1 in the same assay as above.
Summary of the method: as §1

Binder	SPOT peptide array binding signal intensity
KRRAPPPVPKKPSSR	0.5

Each binder was assayed against ScHse1 in the same assay as above.
Summary of the method: as §1

Binder	SPOT peptide array binding signal intensity
KRRAPPPVPKKPSSR	448

Each binder was assayed against ScLsb1 in the same assay as above.
Summary of the method: as §1

Binder	SPOT peptide array binding signal intensity
KRRAPPPVPKKPSSR	517

These binders were tested against ScLsb2 in the same assay as above.
Summary of the method: as §1

Binder	SPOT peptide array binding signal intensity
KRRAPPPVPKKPSSR	684

Each binder was assayed against ScLsb3 in the same assay as above.
Summary of the method: as §1

Binder	SPOT peptide array binding signal intensity
KRRAPPPVPKKPSSR	4730

Each binder was assayed against ScLsb4 in the same assay as above.
Summary of the method: as §1

Binder	SPOT peptide array binding signal intensity
KRRAPPPVPKKPSSR	105

The binders below were run against ScMyo3 in the same assay as above.
Summary of the method: as §1

Binder	SPOT peptide array binding signal intensity
KRRAPPPVPKKPSSR	439

The binders below were run against ScMyo5 in the same assay as above.
Summary of the method: as §1

Binder	SPOT peptide array binding signal intensity
KRRAPPPVPKKPSSR	380

What follows are binders tested against ScNbp2 in the same assay as above.
Summary of the method: as §1

Binder	SPOT peptide array binding signal intensity
KRRAPPPVPKKPSSR	6200

The binders below were run against ScPex13 in the same assay as above.
Summary of the method: as §1

Binder	SPOT peptide array binding signal intensity
KRRAPPPVPKKPSSR	512

These binders were tested against ScRvs167 in the same assay as above.
Summary of the method: as §1

Binder	SPOT peptide array binding signal intensity
KRRAPPPVPKKPSSR	1260

Each binder was assayed against ScSho1 in the same assay as above.
Summary of the method: as §1

Binder	SPOT peptide array binding signal intensity
KRRAPPPVPKKPSSR	3480

What follows are binders tested against ScSla1-D1-D2 in the same assay as above.
Summary of the method: as §1

Binder	SPOT peptide array binding signal intensity
KRRAPPPVPKKPSSR	4950

Each binder was assayed against ScSla1-D3 in the same assay as above.
Summary of the method: as §1

Binder	SPOT peptide array binding signal intensity
KRRAPPPVPKKPSSR	1400

Each binder was assayed against SpAbp1-D1 in the same assay as above.
Summary of the method: as §1

Binder	SPOT peptide array binding signal intensity
KRRAPPPVPKKPSSR	6350

Each binder was assayed against SpBbc1 in the same assay as above.
Summary of the method: as §1

Binder	SPOT peptide array binding signal intensity
KRRAPPPVPKKPSSR	192

What follows are binders tested against SpBzz1-D1 in the same assay as above.
Summary of the method: as §1

Binder	SPOT peptide array binding signal intensity
KRRAPPPVPKKPSSR	1370

What follows are binders tested against SpBzz1-D2 in the same assay as above.
Summary of the method: as §1

Binder	SPOT peptide array binding signal intensity
KRRAPPPVPKKPSSR	1470

These binders were tested against SpCyk3 in the same assay as above.
Summary of the method: as §1

Binder	SPOT peptide array binding signal intensity
KRRAPPPVPKKPSSR	2.5

These binders were tested against SpHof1 in the same assay as above.
Summary of the method: as §1

Binder	SPOT peptide array binding signal intensity
KRRAPPPVPKKPSSR	218

What follows are binders tested against SpHof1-2 in the same assay as above.
Summary of the method: as §1

Binder	SPOT peptide array binding signal intensity
KRRAPPPVPKKPSSR	37.8

These binders were tested against SpHof1-3 in the same assay as above.
Summary of the method: as §1

Binder	SPOT peptide array binding signal intensity
KRRAPPPVPKKPSSR	591

The binders below were run against SpHse1 in the same assay as above.
Summary of the method: as §1

Binder	SPOT peptide array binding signal intensity
KRRAPPPVPKKPSSR	179

What follows are binders tested against SpLsb1 in the same assay as above.
Summary of the method: as §1

Binder	SPOT peptide array binding signal intensity
KRRAPPPVPKKPSSR	1780

These binders were tested against SpLsb4 in the same assay as above.
Summary of the method: as §1

Binder	SPOT peptide array binding signal intensity
KRRAPPPVPKKPSSR	2060

Each binder was assayed against SpMyo1 in the same assay as above.
Summary of the method: as §1

Binder	SPOT peptide array binding signal intensity
KRRAPPPVPKKPSSR	416

What follows are binders tested against SpNbp2 in the same assay as above.
Summary of the method: as §1

Binder	SPOT peptide array binding signal intensity
KRRAPPPVPKKPSSR	188

What follows are binders tested against SpPex13 in the same assay as above.
Summary of the method: as §1

Binder	SPOT peptide array binding signal intensity
KRRAPPPVPKKPSSR	22

These binders were tested against SpRvs167 in the same assay as above.
Summary of the method: as §1

Binder	SPOT peptide array binding signal intensity
KRRAPPPVPKKPSSR	1820

The binders below were run against SpSla1-D1-D2 in the same assay as above.
Summary of the method: as §1

Binder	SPOT peptide array binding signal intensity
KRRAPPPVPKKPSSR	1660

The binders below were run against SpSla1-D3 in the same assay as above.
Summary of the method: as §1

Binder	SPOT peptide array binding signal intensity
KRRAPPPVPKKPSSR	1.5

— the supplement of paper PMC4466140
